# Measured values: PubChem BioAssay AID1468 (National Center for Advancing Translational Sciences (NCATS), 2008)
# Screen size: about 280,000 compounds; about 1,100 (0.39%) were called active. About 7% were inconclusive and are not listed. The call rests on the fitted dose curve; in most records, active means well fitted inhibition curve with a large enough effect; inconclusive means small, poorly fitted or top-dose-only effect, or effect the other way; inactive means flat fitted curve, though single readings scatter. The sample as a whole holds a higher share of actives than the screen did.
# Target: Microtubule-associated protein tau (Homo sapiens) (UniProt P10636)
# Experiment: qHTS for Inhibitors of Tau Fibril Formation, Fluorescence Polarization; further: nearly all actives have a fitted effect of over 55% in size
# Details: K18 P301L tau heparin fibrillization, Alexa594 FP, 6 h; series mostly up to 57.7 µM; activity, negative = inhibition: at the top concentration
# Description: NIH Molecular Libraries Probe Production Network [MLPCN]
# NIH Chemical Genomics Center [NCGC]
# Assay Provider: Carlo Ballatore, University of Pennsylvania
# The microtubule-associated protein tau is an abundant protein in the axons of neurons that stabilizes microtubules. With its ability to modulate microtubule dynamics, tau contributes directly or indirectly, to key structural and regulatory cellular functions. Particularly important is the influence tau exerts on axonal transport, which allows signaling molecules, trophic factors and other essential cellular constituents to travel along the axons. Under pathological conditions, tau becomes sequestered into insoluble aggregates called neurofibrillary tangles. This phenomenon is believed to have pathological consequences by promoting axonal transport deficits that ultimately lead to synaptic dysfunction and neuronal loss. To identify inhibitors of tau aggregation, a heparin-induced tau fibril formation assay was used that employed a recombinantly expressed fragment of tau, K18 (Q242-E372), bearing a P301L mutation (Gustke et al. 1994; Hong et al. 1998).
# Gustke, N., B. Trinczek, et al. (1994). "Domains of tau protein and interactions with microtubules." Biochemistry 33(32): 9511-22.
# Hong, M., V. Zhukareva, et al. (1998).
# Li, W. and V. M. Lee (2006). "Characterization of two VQIXXK motifs for tau fibrillization in vitro." Biochemistry 45(51): 15692-701.
# von Bergen, M., S. Barghorn, et al. (2001). "Mutations of tau protein in frontotemporal dementia promote aggregation of paired helical filaments by enhancing local beta-structure." J Biol Chem 276(51): 48165-74.
# NCGC Assay Protocol Summary:
# For screening, 2 uL/well human K18 P301L (15 uM unlabeled and 0.24 uM Alexa 594-labeled tau final concentrations) in reagent buffer (100 mM sodium acetate pH 7) was dispensed into black solid 1536-well plates (Grenier) using a solenoid-based dispenser. Following transfer of 23 nL compound or DMSO vehicle by a pin tool, 2 uL/well heparin (20 uM final concentration) in reagent buffer was added and the plate centrifuged 15 s at 1000 RPM. Plates were incubated 6 hr at 37 C and then 1 uL/well ThT (30 uM final concentration) was added. After a 1 hr ambient incubation, the plates were read by an Envision (Perkin Elmer) to monitor Alexa 594 FP (555 nm excitation and 632 nm emission).
# Keywords: NIH Roadmap, MLPCN, MLI, MLSMR, NCGC, qHTS, tau, tauopathies, Alzheimer's disease, fibril, neurodegeneration, aggregation
# On the % scale 0 is the no-effect control and ±100 the full control effect; potency means the concentration at half of the fitted maximal effect.
# Sequence of Microtubule-associated protein tau (Homo sapiens) (P10636 561-689 P618L limits assumed): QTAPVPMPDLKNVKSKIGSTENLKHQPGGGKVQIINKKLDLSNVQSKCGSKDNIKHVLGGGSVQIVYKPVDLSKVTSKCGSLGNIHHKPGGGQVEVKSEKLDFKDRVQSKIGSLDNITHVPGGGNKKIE
SMILES,Potency,"activity, negative = inhibition"
COCC(=O)Nc1nnc(COc2ccccc2)s1,,8.93% (inactive)
COc1ccc(Cl)cc1NC(=O)C(C)Sc1nc2c(c(=O)[nH]1)CCCC2 (configuration not stated),,-9.47% (inactive)
CC1=C/C(=N\S(=O)(=O)c2ccccc2)C(C(C)C)=CC1=O,,-2.92% (inactive)
Cc1ccc(-c2nn(-c3ccccc3)cc2C(=O)Nc2cccc(S(=O)(=O)N3CCOCC3)c2)cc1,14.1 µM (active),
Cc1c(C(=O)NCc2ccccc2Br)oc2ccc3c(c12)C(=O)CC(C)(C)O3,,-3.31% (inactive)
O=C(Cn1c(-c2cccs2)cc2ccccc21)NCCc1ccc(Cl)cc1,,-7.69% (inactive)
CC1CCC(NS(=O)(=O)c2ccc3c(c2)n(C)c(=O)c(=O)n3C)CC1 (configuration not stated),,-2.24% (inactive)
Cc1ccc(-c2nc3ccccc3[nH]c2=O)cc1,,-0.895% (inactive)
CCOC(=O)C1CCCN(C(=O)c2ccc(-n3ccc4ccccc43)s2)C1 (configuration not stated),,17.1% (inactive)
Cc1cc(C)c2oc(C(=O)Nc3c(C(=O)Nc4ccccc4)oc4ccccc34)cc(=O)c2c1,,-9.93% (inactive)
c1ccc(CSc2nnc(-c3ccco3)c(-c3ccco3)n2)cc1,12.6 µM (active),
CCOC(=O)c1ccc(NC(=O)CSc2nc3c([nH]c4ccccc43)c(=O)n2C)cc1,,6.83% (inactive)
Cn1ccc(NC(=O)Nc2ccc(Cl)cc2)n1,,3.56% (inactive)
Cc1ccc(-c2nn(-c3ccccc3)cc2/C=C/C(=O)Nc2cccc(S(N)(=O)=O)c2)cc1,14.1 µM (active),
Cc1ccc(NC(=O)Nc2sc3nc4n(c(=O)c3c2C)CCC(C)CC4)c(Cl)c1 (configuration not stated),,17.2% (inactive)
COc1ccc(N2C(=O)CSC23C(=O)N(Cc2cccc(F)c2)c2ccccc23)cc1Cl (configuration not stated),,-10.2% (inactive)
CCOC(=O)c1cnc2[nH]c3ccccc3n2c1=O,,2.71% (inactive)
CCCC(=O)Nc1cc(C(=O)NCc2ccc(OC)cc2)ccc1S(=O)(=O)c1ccc(Cl)cc1,,-4.05% (inactive)
COc1ccc(NC(=O)Cn2c(=O)n(Cc3ccc(C(=O)NCc4ccccc4Cl)cc3)c(=O)c3ccccc32)cc1,25.1 µM (active),
Cc1ccc(Cn2c(=O)n(CCCC(=O)NCc3ccccc3Cl)c(=O)c3ccccc32)cc1,,-9.9% (inactive)
COc1ccc(N(CC(=O)NCCc2ccc(Cl)cc2)S(=O)(=O)c2c(C)nn(C)c2C)cc1,,3.88% (inactive)
O=C(CSc1nnnn1-c1ccc(O)cc1)c1ccc(F)cc1,,-6.29% (inactive)
Cc1ccc(-c2nnc(SCC(=O)NCc3ccccc3)nc2-c2ccc(C)cc2)cc1,,-2.83% (inactive)
COc1ccc(OC)c(-c2noc(N3CCN(c4cc(Cl)ccc4C)CC3)n2)c1,,5.31% (inactive)
CCOC(=O)c1cccc(NS(=O)(=O)c2cc(-c3cnc(C)o3)ccc2OC)c1,,-6.24% (inactive)
Cc1cc(C)c(NC(=O)Cn2c(SCC(=O)NCc3ccccc3)nc3ccccc32)c(C)c1,,2.13% (inactive)

SMILES,Potency,"activity, negative = inhibition"
O=C(COC(=O)CCCSc1nc2ccccc2[nH]1)Nc1ccc(Oc2ccccc2)cc1,15.8 µM (active),
COc1ccc(OC)c(CNC(=O)Cn2nc(C)c3c(C)n(-c4ccccc4)nc3c2=O)c1,,-0.531% (inactive)
O=C(Nc1ccc(Br)cc1)c1ccc(Br)c(S(=O)(=O)NCc2ccccc2)c1,12.6 µM (active),
COc1ccc(Cn2c(=O)c3oc4ccccc4c3n(CC(=O)Nc3ccc(F)cc3F)c2=O)cc1,,-17.2% (inactive)
CSc1ncc(Cl)c(C(=O)Nc2ccc(S(=O)(=O)N3CCCC(C)C3)cc2)n1 (configuration not stated),,-18% (inactive)
CCC(C)NC(=O)C1c2ccccc2Oc2ccccc21 (configuration not stated),,2.28% (inactive)
CC/C(O)=N\S(=O)(=O)c1ccc(N=NN(C)C)cc1,,1.65% (inactive)
FC(F)(F)c1cc(Nc2nc3ccccc3c3nncn23)ccc1Cl,10 µM (active),
Cc1ccc(S(=O)(=O)c2ccc(Oc3ccccc3)cc2)cc1,,-4.08% (inactive)
CC(C)S(=O)(=O)c1csc(NC(=O)Nc2ccc(Cl)cc2)c1Cl,31.6 µM (active),
Cc1nn(C)c2c1c(C(F)(F)F)cc(=O)n2C(C)C(=O)NCc1ccc(Cl)cc1 (configuration not stated),,8.26% (inactive)
O=C(CSc1nc(-c2cccc(F)c2)[nH]c1-c1ccccc1)Nc1ccc2c(c1)OCO2,,-13.5% (inactive)
Brc1ccc2c(c1)NC(c1cccnc1)=NC(c1ccccc1)=N2,,6.59% (inactive)
CCN(CC)c1ccc2oc(=O)c(C)nc2c1,12.6 µM (active),
COc1ccc(OC)c2sc(N3CCN(C(=O)C4COc5ccccc5O4)CC3)nc12 (configuration not stated),,-6.25% (inactive)
CCN(CC)CC(=O)c1c[nH]c2ccc(OC)cc12,,16.4% (inactive)
Fc1ccc(C(Nc2ccc(Cl)c(C(F)(F)F)c2)c2nnc(-c3ccccc3)o2)cc1 (configuration not stated),,-9.8% (inactive)
Cc1ccc2cccc(NC(=O)c3ccc(OC(C)C)cc3)c2n1,,-0.836% (inactive)
Cc1nnc(N2CCC(C(=O)Nc3ccc(F)cc3)CC2)c2nn(-c3ccc(Cl)cc3)c(C)c12,,-13.4% (inactive)
COc1ccccc1/C=C/c1nc(C#N)c(NC(C)c2ccccc2)o1 (configuration not stated),,9.42% (inactive)
Cc1c(C(=O)N2CCCC2)oc2c1-c1nn(CC(=O)NCc3ccc(OC(C)C)cc3)cc1CC2,,9.67% (inactive)
CC1CCCCN1CC(=O)N1CCCc2c1c(=O)oc1ccc(OCc3ccccc3)cc21 (configuration not stated),,-4.88% (inactive)
CC(=O)c1cccc(NC(=O)c2nc(-c3ccccc3)n(-c3cccc(C)c3)n2)c1,,-7.49% (inactive)
CN(C)N=Nc1ccc2nc[nH]c2c1,8.91 µM (active),
COc1ccc(OC)c(NC(=O)Cn2c(=O)n(Cc3ccccc3)c(=O)c3ccccc32)c1,,-13% (inactive)
COc1ccc(C)cc1NC(=O)COCc1cc(-c2cccs2)on1,,-3.41% (inactive)
